# Records with an inconclusive call do not appear. A call without a number means that no potency is given here. Calls of active or inactive are those of the source. Calls follow the shape of the dose curve; as a rule, active = well fitted cell-killing curve with a large enough effect; inconclusive = small, poorly fitted or top-dose-only effect; inactive = flat fitted curve, though single readings scatter.
# Assay: Viability qHTS for inhibitors of the SERCaMP assay screened against the NCATS CANVASS Library (AID 1347400); also: nearly all actives have a fitted effect of over 70% in size
# Conditions: SH-SY5Y SERCaMP cells viability, CellTiter-Glo, 48 h; series mostly up to 92.2 µM
# Description: Natural products and their derivatives continue to be wellsprings of nascent therapeutic potential. However, many laboratories have limited resources for biological evaluation, leaving their previously isolated or synthesized compounds largely or completely untested. To address this issue, the Canvass library of natural products was assembled (https://tripod.nih.gov/canvass), in collaboration with academic and industry researchers, for quantitative high-throughput screening (qHTS) across a diverse set of cell-based and biochemical assays. The pure (>85% purity by liquid chromatography/mass spectrometry [LC/MS]) Canvass library of 346 natural products were submitted by 45 academic laboratories and companies around the world. We collected pure natural products to circumvent deconvolution and structure elucidation due to time and resource limitations. The library was formatted into 1536-well plates and evaluated in 50 qHTS (in an 11-pnt concentration series) bioassays with broad scope of disease-relevant mechanisms. The resulting data set from 50 different assays was then systematically analyzed to identify overall trends and specific natural products with interesting biological activities. Reported herein are the results of each individual qHTS and their corresponding assay protocol. Cytotoxic compounds are expected to interfere with the SERCaMP assay, and these are identified using a CellTiter-Glo viability assay. National Center for Advancing Translational Sciences (NCATS), Rockville, MD National Institute of Health (NIH), Bethesda, Maryland
# SERCaMP Viability assay protocol: 1. In a white-solid bottom 1536-well tissue culture plate (Corning 7494), 5 uL of SH-SY5Y-GLuc SERCaMP MJH297 derived cells were dispensed using a Multidrop Combi (Thermo Fisher Scientific) at a final concentration of 1000 cells / well. 2. The assay plates were incubated for 4 hours at 37C, 5% CO2, 95% humidity. 3. […] of compounds (in DMSO; columns 5-48), and positive control Bortezomib (1 mM; 1:2 dilution; 16-points; n = 2; column 2, rows 1-32) were pin transferred into the assay plates using the Kalypsis pin tool (Wako USA) equipped with a 1536-well pin heads. This yields a final concentration range of 0.0001 - 4.6 uM for the Bortezomib and 0.001 - 77 uM for the compounds. 4. The assay plates were incubated for 48 hours at 37C, 5% CO2, 95% humidity. 5. After incubation, 3 uL of CellTiterGlo reagent (Promega) was dispensed into each wells. 6. The plates were centrifuged for 15 seconds at 1000 rpm. 7. Luminescence signal was obtained via the ViewLux plate reader (Perkin Elmer) using the clear emission filter and 1x binning, 2 seconds exposure settings.
# Potency is read from the fitted curve at half-maximal effect.
row,SMILES,Potency
1,COc1ccc2c(c1)[nH]c1c(C)nccc12,27.8 µM (active)
2,CO[C@H](c1ccccc1)[C@H]1NC(=O)C(C)NC(=O)C(C[C@@H](C)CO)N(C)C(=O)[C@@H](C(O)c2cn(C(C)(C)C3CO3)c3ccccc23)NC(=O)C(C(C)C=C(C)C)NC(=O)C(CC(C)C)N(C)C(=O)C(C(C)C)NC1=O (some centres undefined),inactive
3,CN1C(=O)[C@]23CC4C(C)(C)[C@@]5(C[C@@]41CN2CC[C@@]3(C)O)C(=O)Nc1c5ccc2c1OC=CC(C)(C)O2 (some centres undefined),inactive
4,CCN1C[C@]2(C)CC[C@@H](O)[C@]34C1[C@H](C[C@H]23)C12CCC(CC14)[C@](O)(CO)[C@H]2O (some centres undefined),inactive
5,CC[N@@+]1([O-])C[C@]2(C)CC[C@@H](O)[C@@]34C5C[C@H]6CC[C@@]5(C(C[C@H]23)C41)[C@H](O)[C@@]6(O)CO (some centres undefined),inactive
6,CCC(=O)CCCCC[C@@H]1NC(=O)[C@H]2CCCCN2C(=O)[C@H]([C@@H](C)CC)NC(=O)[C@H](Cc2cn(OC)c3ccccc23)NC1=O,3.81 µM (active)
7,C/C=C1/CN2CC[C@]34C(=Nc5ccccc53)[C@@H]2C[C@@H]1[C@H]4C(=O)OC,inactive
8,CC1=CC(=O)C2=C(C)C[C@H](O)[C@@H]3[C@H](OC(=O)[C@@H]3C)[C@@H]12,inactive
9,C[C@]12CC(O)C3[C@@H](CCC4C[C@@H](O)CC[C@@]43CO)[C@@]1(O)CCC2C1=CC(=O)OC1 (some centres undefined),inactive
10,CN(C)Cc1c[nH]c2ccccc12,inactive
11,c1ccc2c3c([nH]c2c1)CNCC3,inactive
12,CNCCc1ccc(O)cc1,inactive
13,COC(=O)C1=C2Nc3ccccc3[C@@]23CCN2CC(C(C)=O)C1C[C@H]23 (some centres undefined),inactive
14,CC=C1CN(C=O)[C@H]2C[C@@H]1[C@@H](C(=O)OC)[C@@]13CCOC21Nc1ccccc13 (some centres undefined),inactive
15,CC1=CC2CC[C@@H]3[C@@H](C)C[C@H](C)[C@@H](C1)N23 (some centres undefined),inactive
16,C[C@@H]1CC[C@@H](c2ccoc2)N2C[C@@]3(CC[C@@H]12)CS[C@@]1(CC[C@H]2[C@H](C)CC[C@@H](c4ccoc4)N2[C@@H]1O)C3,13.5 µM (active)
17,COc1ccc(C23Oc4cc(OC)cc(OC)c4[C@](O)([C@H](c4ccccc4)C2C(=O)NCCCCNC(=O)c2ccccc2)[C@@H]3O)cc1 (some centres undefined),inactive
18,CCCCC[C@@H]1OC(=O)[C@@H](C)N(C)C(=O)[C@H](CCCCC)OC(=O)C(C)N(C)C(=O)[C@H](CCCCC)OC(=O)[C@@H](C)N(C)C(=O)[C@H](CCCCC)OC(=O)C(C)N(C)C1=O (some centres undefined),38.1 µM (active)
19,NCCc1ccccc1,inactive
20,CC[C@@H]1CN2CC[C@@]3(O)C(=Nc4cccc(OC)c43)[C@@H]2C[C@@H]1/C(=C\OC)C(=O)OC,inactive
21,CCCC[C@@H]1CC[C@H]2CCCC(CCC)N12 (some centres undefined),inactive
22,CCN1C[C@]2(C)CC[C@H](O)[C@]34C1C(C[C@H]23)[C@@]12CC[C@H](CC14)[C@](O)(COC(=O)c1ccc(OC)c(OC)c1)[C@H]2O (some centres undefined),inactive
23,CO[C@@H](/C=C/CC/C=C/C(=O)O)[C@@H](O)[C@H](C)/C=C(\C)[C@@H](O)[C@H](C)C(=O)CCCC1CC(=O)NC(=O)C1,inactive
24,O=C(c1ccccc1O)c1[nH]c(Cl)c(Cl)c1-n1c(C(=O)c2ccccc2O)cc(Cl)c1Cl,19.1 µM (active)
25,CCC[C@H]1CC[C@H]2[C@H](C)CCC[C@H]2N1,inactive
26,CO[C@@H](/C=C/CC/C=C/C(=O)O)[C@@H](O)[C@H](C)[C@@H](O)/C(C)=C/[C@H](C)C(=O)CCCC1CC(=O)NC(=O)C1,inactive
27,CC(=O)N[C@H]1CCN2CCC[C@H]12,inactive
28,CNCCc1ccccc1,inactive
29,CNCCc1c[nH]c2ccccc12,inactive
